Inconclusive results are not listed. Entries that show only a call come without a potency. Active and inactive are the calls of the source. Calls come from the whole dose curve; as a rule, active = well fitted cell-killing curve with a large enough effect in the repeat runs; inconclusive = weak or mixed curves, or effect the other way; inactive = no such curve, though single readings can be large or run the other way.
Test: qHTS assay for identifying genotoxic compounds that show differential cytotoxicity against isogenic chicken DT40 cell lines with known DNA damage response pathways - Rev3 mutant cell line (AID 743014); note: nearly all actives have a fitted effect of over 55% in size
Details: chicken DT40 Rev3-/- viability, CellTiter-Glo, 40 h; series mostly up to 68.4 µM
Description: National Center for Advancing Translational Sciences [NCATS]
NIH Chemical Genomics Center [NCGC]
U.S. Environmental Protection Agency [EPA]
National Institutes of Environmental Health Sciences [NIEHS]
National Toxicology Program [NTP]
U.S. Food and Drug Administration [FDA]
DNA repair pathways play a critical role in cellular homeostasis by repairing DNA damage induced by endogenous processes and xenobiotics. Isogenic chicken DT40 cell lines deficient in different DNA repair pathways can be used to identify genotoxic compounds and aid in characterizing the nature of the DNA damage induced. Two DNA repair-deficient cell lines with disrupted genes, Rad54/Ku70 or Rev3, were used to screen the Tox21 10K compound library. Possible genotoxicity was based on the presence of a significant increase in cytotoxicity in one or more of the DNA repair-deficient cell lines compared to that observed in the parental DNA repair-proficient cell line. CellTiter Glo viability assay (Promega, Madison, WI) was used to measure cell viability in these cells after compound treatment. This assay includes the data from the Rev3 mutant cell line.
Tox21 Assay Protocol Summary:
300 DT40 mutant cells in 5 uL/well were dispensed into white, solid-bottom 1536-well plates using a Multidrop Combi (ThermoFisher Scientific, Waltham, MA) dispenser. After the assay plates were incubated at 37 C/5% CO2 for approximately 0.5 hour, 23 nL of compounds dissolved in DMSO, positive controls or DMSO only was transferred into the assay plate by a pintool work station (Kalypsys, San Diego, CA). The assay plates were incubated at 37 C/5% CO2 for 40 hours. After 5 uL per well of CellTiter-Glo reagent was added into each well of the assay plates, the plates were incubated for 30 min at room temperature and the luminescence intensity of the plates was measured using a ViewLux (PerkinElmer, Shelton, CT) plate reader.
Potency is the fitted concentration of half-maximal effect.

For `CCCOC(C)=O`, which Potency is on record?
Its Potency is “inactive”.

Which Potency does the source give for `Nc1ccc(C(=O)Oc2ccccc2)c(O)c1` here?
Its Potency is “inactive”.

Which Potency does the source give for `COc1cccc([C@H](O)C2CCN(CCc3ccc(F)cc3)CC2)c1OC` here?
The Potency was 1.72 µM (active).

For `Cc1cc(C)c(C)c(O)c1`, which Potency is on record?
Its Potency is “inactive”.

Which Potency does the source give for `Cc1nc(C)c(C)nc1C` here?
Its Potency is “inactive”.

With `O=C1C=CCCC1` as the compound, how does the Potency read?
Its Potency is “inactive”.

For `NC(=O)c1ccccc1`, which Potency is on record?
The Potency was “inactive”.

With `CCCCCCCCS` as the compound, how does the Potency read?
The Potency was “inactive”.

For `Cc1ccc(NC=O)c(C)c1`, which Potency is on record?
The Potency was “inactive”.

For `O=C(O)c1ccc2c(c1)nc(C(=O)NC1CCN(C3CC3)CC1)n2Cc1cc(-c2ccc(Cl)s2)on1`, which Potency is on record?
The Potency was “inactive”.

Which Potency does the source give for `OCC(O)c1ccccc1` (stereo not given) here?
The Potency was “inactive”.

For `Cc1c(-c2cccnc2)c2ccccc2n1CCCCC(=O)O`, which Potency is on record?
The Potency was 30.6 µM (active).

For `CCCN(C1CCN(C(=O)C2CCNCC2)CC1)[C@@H]1CCc2ccc(OC)cc2C1`, which Potency is on record?
The Potency was 15.4 µM (active).

With `O=C1c2ccccc2C(=O)C1c1ccc2ccccc2n1` as the compound, how does the Potency read?
The Potency was “inactive”.

With `NC(=O)c1ccccc1C(N)=O` as the compound, how does the Potency read?
Its Potency is “inactive”.

For `COc1ccc(C(=O)c2ccc(C)cc2)c(O)c1`, which Potency is on record?
The Potency was “inactive”.

Which Potency does the source give for `CC(CCl)OC(C)CCl` (stereo not given) here?
Its Potency is “inactive”.

With `C=CC(C)(O)CC/C=C(/C)CCC=C(C)C` (stereo not given) as the compound, how does the Potency read?
Its Potency is 54.5 µM (active).

Which Potency does the source give for `CCCCCCCCCC(C)C=O` (stereo not given) here?
Its Potency is “inactive”.

Which Potency does the source give for `O=C(O)COCC(=O)O` here?
Its Potency is “inactive”.

With `Clc1nc2ccccc2nc1Cl` as the compound, how does the Potency read?
The Potency was “inactive”.

For `Nc1ccccc1Nc1ccccc1`, which Potency is on record?
The Potency was 8.66 µM (active).

Which Potency does the source give for `CCCCCCCCCCCCSCCOCCO` here?
Its Potency is “inactive”.

For `CC(Cc1ccccc1)(NC(=O)CN)c1ccccc1` (stereo not given), which Potency is on record?
Its Potency is “inactive”.

For `CCC[Si](OC)(OC)OC`, which Potency is on record?
Its Potency is “inactive”.

For `CCCCCC1CCC(=O)O1` (stereo not given), which Potency is on record?
Its Potency is “inactive”.

Which Potency does the source give for `O=C(Nc1ccccc1)c1cc([N+](=O)[O-])ccc1Cl` here?
The Potency was 68.6 µM (active).

For `CC(C)Oc1ccccc1O`, which Potency is on record?
Its Potency is “inactive”.

For `CC(=O)Oc1cccc2c1C(=O)c1c(OC(C)=O)cc(C(=O)O)cc1C2=O`, which Potency is on record?
Its Potency is “inactive”.

Which Potency does the source give for `C(/C=C/C=C/Nc1ccccc1)=Nc1ccccc1` here?
Its Potency is “inactive”.

Which Potency does the source give for `C=CCCC` here?
The Potency was “inactive”.

With `O=C(O)c1cc(C(=O)O)cc([N+](=O)[O-])c1` as the compound, how does the Potency read?
Its Potency is “inactive”.

With `SCCOCCOCCS` as the compound, how does the Potency read?
Its Potency is “inactive”.

For `CCCCCCCCCCCCN1CCOCC1`, which Potency is on record?
The Potency was 8.63 µM (active).

For `CC(=O)Nc1ccn(C2COC(COC(=O)c3ccccc3)O2)c(=O)n1` (stereo not given), which Potency is on record?
Its Potency is 13.3 µM (active).

With `CC1=C(C)C(=O)C(C(CCCCCC(=O)O)c2ccccc2)=C(C)C1=O` (stereo not given) as the compound, how does the Potency read?
Its Potency is “inactive”.

Which Potency does the source give for `CCc1c(C)[nH]c2c1C(=O)C(CN1CCOCC1)CC2` (stereo not given) here?
The Potency was “inactive”.

Which Potency does the source give for `O=Cc1ccc(Cl)c([N+](=O)[O-])c1` here?
Its Potency is 4.33 µM (active).

For `CCC(C)CCCC(C)(C)O` (stereo not given), which Potency is on record?
The Potency was “inactive”.

Which Potency does the source give for `COC(=O)/C=C/C(C)=C\C=C\C(C)=C\C=C\C=C(C)\C=C\C=C(C)\C=C\C(=O)O` here?
The Potency was 54.5 µM (active).
